Results taken from PubChem BioAssay (NCI).
About 83,000 compounds went through this panel and 20% of them were active in at least one assay; those are over-represented in the sample as a whole.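 Method: cells in 96-well plates; compound added at one concentration; 48 h incubation; percent growth measured; values under 10 scored active.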 Unmarked numbers belong to inactive results. Active and inactive are the calls of the source.

Legend:
Experiment in all cases: NCI-60 one-dose screen, 48 h (100 = growth as untreated, 0 = no growth, -100 = all killed)
Details in all cases: 10 µM unless noted
[1] = test system: DU-145 prostate
[2] = test system: K-562 leukemia
[3] = test system: MALME-3M melanoma
[4] = test system: MDA-MB-231 breast
[5] = test system: RXF 393 renal
[6] = test system: SF-268 CNS
[7] = test system: SF-295 CNS
[8] = test system: SF-539 CNS
[9] = test system: UACC-257 melanoma
[10] = test system: M14 melanoma
[11] = test system: HCT-15 colon
[12] = test system: HT29 colon
[13] = test system: SNB-75 CNS
[14] = test system: U251 CNS
[15] = test system: PC-3 prostate
[16] = test system: SK-MEL-5 melanoma
[17] = test system: UACC-62 melanoma
[18] = test system: LOX IMVI melanoma
[19] = test system: SK-MEL-28 melanoma
[20] = test system: SNB-19 CNS

| Compound | growth [1] | growth [2] | growth [3] | growth [4] | growth [5] | growth [6] | growth [7] | growth [8] | growth [9] | growth [10] | growth [11] | growth [12] | growth [13] | growth [14] | growth [15] | growth [16] | growth [17] | growth [18] | growth [19] | growth [20] [%] |
| --- | --- | --- | --- | --- | --- | --- | --- | --- | --- | --- | --- | --- | --- | --- | --- | --- | --- | --- | --- | --- |
| Nc1ccc(S(=O)(=O)Nc2cc(I)cc(I)c2)cc1 | 124% | 78.5% | 118% | 102% | 97.2% | 108% | 113% | 111% | 99.7% | 110% | 112% | 107% | 97.6% | 106% | 97.2% | 105% | 107% | 104% | 105% |  |
| CCCCCCCCCCCCCCCC(=O)NS(=O)(=O)OC[C@H]1O[C@@H](n2cnc3c(N)ncnc32)[C@H](O)[C@@H]1O | -33.6% (active) | 8.9% (active) | -51.6% (active) | -25.6% (active) | -83.4% (active) | -42.6% (active) | -34.6% (active) | -69.4% (active) | -20.7% (active) | -68.2% (active) | -8.55% (active) | -17.1% (active) | -41.6% (active) | -87.5% (active) | -52.4% (active) | -88.8% (active) | -48.9% (active) | -64.8% (active) | -59.7% (active) |  |
| CC(=O)Oc1ccc(C(OC(C)=O)OC(C)=O)cc1 | 103% | 89.6% | 105% | 114% | 115% | 93.3% | 99.1% | 99.7% | 107% | 99.3% | 102% | 99.8% | 106% | 106% |  | 105% | 101% | 99.2% | 107% |  |
| C#C[C@@]1(O)[C@@H](CO)O[C@@H](n2cc(Br)c3c(Cl)ccnc32)[C@@H]1O | -41.3% (active) | 14.3% | 62.1% | -26.6% (active) | -15.9% (active) | 61.7% | 26.6% | 17.8% | 91.3% | 62.4% | 8.13% (active) | 12.2% | 35.9% |  | -25.7% (active) | 73.7% | 68% | -34% (active) | 98.9% |  |
| Cc1cc(C)c(O)c(C(=O)CC(Br)C(=O)O)c1 (configuration not stated) | 95.3% | 84.5% | 111% | 121% | 119% | 95.9% | 101% | 91.2% | 96.2% | 95.1% | 103% | 99.1% |  | 100% | 89.7% | 101% | 95.7% | 93.1% |  | 108 |
| Nc1nccc2c1ccn2-c1ccc(NC(=O)Nc2cccc(C(F)(F)F)c2)cc1 | 96.7% | 81.5% | 99.3% | 72.9% | 97.8% | 96.3% | 78.2% | 86.1% | 113% | 91.5% | 90% | 96.1% | 89% | 80.5% | 70.5% | 93.5% |  | 87.6% | 101% |  |
| Nc1nc(Cl)cc(NCCCCNc2cc(Cl)nc(N)n2)n1 | 104% | 101% | 145% | 114% | 123% | 112% | 121% | 96.5% | 105% | 117% | 114% | 109% | 108% | 99.6% | 95.8% | 111% | 101% | 96.9% | 118% |  |
| COc1ccc(NC(=O)Nc2ccc(-c3ccc(OC)c(OC)c3)nc2C)cc1 | 72.2% | 73.2% | 44.1% | 40.5% | 58.2% | 59.2% | 102% | 70.6% | 55.5% | 72.1% | 91.8% | 68.8% | 47.5% | 22.1% | 81.4% | 23% | 59.9% | 88.8% | 86.8% |  |
| COc1ccc(-c2cc(-c3nnc(SC/C(=N\O)c4ccccc4)n3-c3ccccc3)c3ccccc3n2)cc1 | 111% | 113% | 100% | 103% | 117% | 102% | 104% | 102% | 104% | 116% | 107% | 99.5% | 100% | 101% | 93.6% | 108% | 97.6% | 95.7% | 113% |  |
